High-throughput results from PubChem BioAssay.
Sampled rows, rich in hits. Any-hit rate of the full collection: about 10%.
Six1-Eya2 blk = inhibitors of human Six1/Eya2 interaction | Q15475+O00167 | AlphaScreen GST-Six1/His-Eya2 binding, biochemical; active compounds read low | activity change, % (concentration not given with the values) | 0.56% of 360,000 active | AID 651725; in the data active means activity change below about -65%; inconclusive means mostly about -30% to -63%; further: on the % scale 0 is the no-effect control and ±100 the full control effect
Target sequence (O00167 whole entry, looked up): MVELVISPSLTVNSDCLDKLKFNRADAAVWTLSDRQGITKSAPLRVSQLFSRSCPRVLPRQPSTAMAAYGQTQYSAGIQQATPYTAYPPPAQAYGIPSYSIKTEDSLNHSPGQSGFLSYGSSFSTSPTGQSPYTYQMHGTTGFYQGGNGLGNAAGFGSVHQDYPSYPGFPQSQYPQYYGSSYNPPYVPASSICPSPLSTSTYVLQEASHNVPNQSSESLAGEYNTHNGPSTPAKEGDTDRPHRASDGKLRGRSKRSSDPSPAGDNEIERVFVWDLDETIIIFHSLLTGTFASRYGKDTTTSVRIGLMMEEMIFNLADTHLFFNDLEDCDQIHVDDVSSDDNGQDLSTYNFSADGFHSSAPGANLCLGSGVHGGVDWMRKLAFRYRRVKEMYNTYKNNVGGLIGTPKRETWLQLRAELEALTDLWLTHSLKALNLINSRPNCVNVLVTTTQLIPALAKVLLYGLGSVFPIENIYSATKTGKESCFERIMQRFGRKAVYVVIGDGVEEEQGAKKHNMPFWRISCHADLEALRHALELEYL
Target sequence (Q15475 whole entry, looked up): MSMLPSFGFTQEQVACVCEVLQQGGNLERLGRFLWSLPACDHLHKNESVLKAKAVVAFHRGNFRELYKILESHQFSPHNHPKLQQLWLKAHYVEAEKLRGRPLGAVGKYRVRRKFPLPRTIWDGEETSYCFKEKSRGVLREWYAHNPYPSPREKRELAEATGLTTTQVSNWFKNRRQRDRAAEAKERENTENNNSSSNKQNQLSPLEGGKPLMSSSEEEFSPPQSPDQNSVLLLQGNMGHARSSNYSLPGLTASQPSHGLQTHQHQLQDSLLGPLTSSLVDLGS
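Homogeneous AlphaScreen proximity assay pairing GST-Six1 with His-tagged Eya2 (added as 5X mix: 250 nM and 500 nM) in 50 mM Tris pH 8.0, 300 mM NaCl, 1 mM TCEP. Glutathione donor and nickel acceptor beads; 1 h, 37 °C, dark.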
JMJD2A Tudor = JMJD2A Tudor domain (human) inhibition; AlphaScreen JMJD2A-Tudor / H3K4me3 peptide binding; Potency, µM (top dose mostly 114 µM), inactives show at the top dose activity change, negative = inhibition, usual class: inhibitors; O75164; 4.4% of 390,000 active; further: potency means the concentration at half of the fitted maximal effect; on the % scale 0 is the no-effect control and ±100 the full control effect; nearly all actives have a fitted effect of over 50% in size
G9a block = G9a (human) methyltransferase inhibition. G9a H3K9 monomethylation, AlphaScreen, 2 h. 8.8% of 350,000 active. Potency, µM (top dose mostly 102 µM), for inactives: at the highest dose activity, negative = inhibition, usual class: inhibitors. AID 504332; further: potency means the concentration at half of the fitted maximal effect; on the % scale 0 is the no-effect control and ±100 the full control effect; nearly all actives have a fitted effect of over 75% in size
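Compounds were preincubated with 20 nM G9a for 15 min, after which biotinylated H3K9 peptide (500 nM) and SAM (20 uM) started a 2 h room-temperature reaction. Monomethylated product was quantified by antibody-based AlphaScreen chemiluminescence.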
BAZ2B block = BAZ2B (human) inhibition | AID 504333 | Potency, µM (doses to about 114 µM), for inactives: at the top dose activity change, negative = inhibition, usual class: inhibitors | 4.4% of 360,000 active | AlphaScreen BAZ2B-H3K14Ac peptide displacement | Q9UIF8; further: potency means the concentration at half of the fitted maximal effect; on the % scale 0 is the no-effect control and ±100 the full control effect; nearly all actives have a fitted effect of over 60% in size
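Protein-peptide AlphaScreen: BAZ2B 50 nM, b-H3K14Ac 50 nM, 1x PBS pH 7.4 + 0.01% Tween-20. Preincubation 30 min RT; cpd 30 min RT (top 110 uM); beads 20 min RT, light-protected.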
HP1b chromo inh = blocks HP1-beta chromodomain binding to methylated histone tails. P83916. AlphaScreen HP1-beta / biotin-H3K9me3 peptide binding. Potency, µM (doses to about 114 µM), for inactives: at the highest dose activity change, negative = inhibition, hits mostly inhibitors. 0.56% of 390,000 active; further: potency means the concentration at half of the fitted maximal effect; nearly all actives have a fitted effect of over 70% in size
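Compound inhibition of the preformed complex between 50 nM HP1-beta and 50 nM biotinylated H3K9me3 peptide was read by AlphaScreen. Buffer was PBS pH 7.4 with 0.01% Tween-20. Incubations ran 30 min at room temperature, with 10 ug/mL donor/acceptor beads.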
CtBP-E1A blk = CtBP/E1A binding inhibition | AlphaScreen GST-E1A/His-CtBP binding, 1536-well; active compounds read low | activity change, % (test concentration not listed) | 0.49% of 340,000 active; in the data active means activity change below about -65%; inconclusive means mostly about -30% to -63%; further: on the % scale 0 is the no-effect control and ±100 the full control effect
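GST-E1A and His-tagged CtBP (125 nM each as 5X stock) were preincubated with pin-transferred compound for 2 h at 37 °C in the dark, then glutathione donor and nickel acceptor beads were added for 1 h before AlphaScreen reading.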
* hit, by the source's call; ? = inconclusive; . = no result given; [ ] = dose if it differs, or a comment. Unless noted, the call rests on the fitted dose curve; in most records, active means well fitted inhibition curve with a large enough effect; inconclusive means small, poorly fitted or top-dose-only effect; inactive means no such curve, though single readings can be large or run the other way.

SMILES	Six1-Eya2 blk	JMJD2A Tudor	G9a block	BAZ2B block	HP1b chromo inh	CtBP-E1A blk
Cc1nc(-c2cccc(C(F)(F)F)c2)sc1C(=O)O	6	-9%	56µM*	?	3%	12
COc1ccc(NS(=O)(=O)c2ccc(OC)c(N(C)S(=O)(=O)c3ccc(Cl)cc3)c2)cc1	-18	-26%	50µM*	-38%	-17%	-4
O=c1[nH]c2ccccc2nc1/C=C/c1ccc(Cl)cc1	8	10µM*	-5%	-3%	8%	-7
CC(NS(=O)(=O)c1ccc2c(c1)C(=O)c1cc(S(=O)(=O)NC(C)C(=O)O)ccc1-2)C(=O)O (stereo unspecified)	?	10µM*	28µM*	-20%	?	?
CC1CCN(C(=O)c2cc(-c3ccco3)on2)CC1	6	-13%	?	0%	1%	5
CCc1ccccc1NC(=O)c1cc(-c2ccc(OC)cc2)on1	5	-10%	3%	0%	36%	.
COC(=O)NNC(=O)CCCOc1ccc(Cl)cc1Cl	4	1%	6%[59 µM]	9%	28%	1
COc1ccc(OCc2nnc(SCC(=O)N(C)Cc3ccccc3)n2N)cc1	-4	?	7.1µM*	.	?	-8
COC(=O)c1cc(NC(=O)c2ccccc2)c(=O)oc1C/C=N\OCc1ccc(Cl)cc1Cl	-23	-30%	40µM*	-9%	0%	-15
Cc1cc(C)n(-c2nc3ccccc3nc2Nc2cccc(C(=O)NCCc3ccccc3)c2)n1	.	-3%	-3%[59 µM]	4%	28%	.
OCC[C@@H]1C[C@H](O)[C@@H](O)[C@@]2(CCc3ccccc3CO2)O1	0	-10%	45µM*	-6%	28%	-8
CCN(CC)C(=O)C1=C(C)N(Cc2ccc(OC)cc2)C(=O)C(CC(=O)NCC2CCCCC2)C1 (stereo unspecified)	-2	.	.	.	.	1
Cc1cc(C=O)c(C)n1-c1ccc(NC2CCCC2)c([N+](=O)[O-])c1	?	20µM*	-14%	-11%	32µM*	?
COc1ccc(C(=O)N2CCC3(CCCN(c4ncccn4)C3)CC2)cc1	.	.	5%[12.7 µM]	.	.	.
CCCN(C(=O)Cn1nc(C)c([N+](=O)[O-])c1C)c1c(N)n(Cc2ccccc2)c(=O)[nH]c1=O	7	-3%	45µM*	9%	21%	8
CCOC(=O)Cc1csc(NC(=O)c2sc3nc4ccc(CC)cc4cc3c2N)n1	-9	-30%	-44%	-2%	19%	18
Cc1cc2ccccn2c1C(=O)c1ccc(Cl)c([N+](=O)[O-])c1	-13	?	-31%	11µM*	?	-12
COc1ccccc1OCC(=O)Nc1cc(Cl)ccc1N1CCCCC1	13	21%	4%[2.33 µM]	13%	82%	-4
Cc1ccc(-c2csc(NC(=O)c3ccno3)n2)cc1	-15	79µM*	50µM*	?	24%	0
Cc1cc(C)nc(NC(N)=S)n1	3	-4%[11.4 µM]	?	-9%	30%	3
CC(C)c1ccccc1NC(=O)CNCCc1ccc(C(F)(F)F)cc1	6	14µM*	-9%[12.7 µM]	45µM*	?	.
C=C[C@H](N)CCC(=O)O	.	.	21%[21.5 µM]	.	.	.
C=CCc1cc(Cl)ccc1OCCOCCNC(C)(C)C	0	14µM*	25µM*	50µM*	-30%	.
Cc1ccc(CNC(=O)CSc2ccc(-c3ccco3)nn2)cc1	-4	-16%	?	0%	17%	-7
CCOCCCNC(=O)c1c(NC(=O)c2cc(=O)c3ccccc3o2)sc2c1CCC2	.	-16%	-2%[59 µM]	-12%	21%	.
SMILES	Six1-Eya2 blk	JMJD2A Tudor	G9a block	BAZ2B block	HP1b chromo inh	CtBP-E1A blk
CCOC(=O)c1c(C)[nH]c(N=Nc2ccccc2C)c1C	?	25µM*	16µM*	32µM*	-35%	?
COc1cc(CNC2CCCC2)cc(OC)c1OC	3	-14%	-1%[12.7 µM]	3%	15%	-15
Cc1ccc(C)c(NC(=O)CCNS(=O)(=O)c2ccc3c(c2)CCCC(=O)N3)c1	.	-17%	-28%[59 µM]	5%[57.1 µM]	11%	.
C=C1c2cc(C)ccc2NC(=O)N1c1ccc(C)cc1	5	0%	10µM*	-11%	29%	-3
O=C(C1CC(=O)N(C2CCCCC2)C1)N1CCN(c2cccc(C(F)(F)F)c2)CC1 (stereo unspecified)	0	-19%	-12%	5%	18%	1
CC(=O)c1ccc(NC(=O)COC(=O)Cc2ccsc2)cc1	-4	3%	.	.	49%	.
Cc1occc1C(=O)N/N=C/c1c(O)ccc2ccccc12	-23	-18%	44%	19%	38%	-28
C=CCn1cc(/C=N\NC(=O)c2cc3c(ccc4ccccc43)o2)c2ccccc21	2	-6%	49%	5%	46%	-2
COc1ccc(OCCSc2nnc(CC(=O)Nc3cccc(Cl)c3Cl)n2C)cc1	-5	?	3.2µM*	-12%	8%	-14
CCN1CCN(C(c2ccccc2Cl)c2c(O)cc(C)n(Cc3ccco3)c2=O)CC1 (stereo unspecified)	.	?	?	-19%	22%[57 µM]	.
COc1ccc(CCNC(=O)CCc2cc(OC)c(OC)c(OC)c2)cc1	-3	7%	3%	-2%	59%	.
CC(C)c1ccc2oc(=O)cc(CN3CCCCC3)c2c1	4	12%	71µM*	61%	57%	6
Cc1cccc(N2C(=O)CC(N3CCN(Cc4ccc(Cl)cc4)CC3)C2=O)c1 (stereo unspecified)	4	-12%	40µM*	-16%	44%	5
COCCNc1oc(Cc2cccc3ccccc23)nc1C#N	3	-27%	79µM*	?	-13%	.
c1ccc(Cn2nnnc2C(c2ccccc2)N2CCN(c3nc4ccccc4s3)CC2)cc1 (stereo unspecified)	-8	1%	2%[59 µM]	.	34%	2
Cc1ccc(/C=C/C(=O)NCCc2c[nH]c3ccccc23)o1	13	-32%	45µM*	.	?	0
O=C(O)CC1C(=O)NCCN1C/C=C/c1ccccc1 (stereo unspecified)	1	-21%	?	11%	58%	3
COc1ccc(CCN2C(=O)COc3ccccc3C2C(=O)Nc2ccc3c(c2)OCCO3)cc1OC (stereo unspecified)	-4	.	.	.	.	0
